Data from PubChem BioAssay AID686979 (National Center for Advancing Translational Sciences (NCATS), 2013).
Hit rate of the full screen: of about 420,000 compounds, about 50,000 (12%) were called active. Another 26% or so got no clear call; they are omitted. The sample holds actives, similar compounds and a random draw of the others, so the mix is not that of the screen. Calls follow the shape of the dose curve; as a rule, active = well fitted inhibition curve with a large enough effect; inconclusive = small, poorly fitted or top-dose-only effect; inactive = flat fitted curve, though single readings scatter.

Assay: qHTS for Inhibitors of human tyrosyl-DNA phosphodiesterase 1 (TDP1): qHTS in cells in presence of CPT; also: nearly all actives have a fitted effect of over 55% in size
Details: chicken DT40 Tdp1-/-;hTDP1 cells + 20 nM CPT, ATP luminescence, 48 h; series mostly up to 46.2 µM; activity change, negative = growth inhibition: at the top concentration
Procedure, shortened: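 Chicken DT40 Tdp1-/- cells stably complemented with human TDP1 were seeded at 400 cells/well in medium containing 20 nM camptothecin, exposed to pin-transferred compounds, and grown at 37 °C for at least 48 hr. Viability was read as ATP luminescence.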
% is scaled to controls: 0 for no effect and ±100 for the full control effect; potency is read from the fitted curve at half-maximal effect.

Compound	activity change, negative = growth inhibition	Potency
CCN(Cc1ccccc1)S(=O)(=O)c1cc2c3c(c1)CCN3C(=O)CC2	-22% (inactive)	
CCCCN(CC)C(=O)c1ccccc1Oc1ccccc1		20.6 µM (active)
N=c1oc2ccccc2cc1C(=O)N/N=C/c1ccccc1	-5.9% (inactive)	
O=C(C1CC1)N1N=C2CCCCC2C1(O)C(F)(F)F (centres undefined)	1.99% (inactive)	
Cc1nn(CC(=O)N/N=C/c2ccc(F)cc2)c(C)c1[N+](=O)[O-]	8.62% (inactive)	
COc1cc(NS(=O)(=O)c2ccc(NC(C)=O)cc2)cc(OC)c1		14.6 µM (active)
Cc1nn(-c2ccccc2)nc1C(=O)OCC(=O)N1CCCCC1C (centres undefined)	-1.38% (inactive)	
O=C(CCc1ccccc1)Nc1cccc(-c2nnc(-c3ccco3)o2)c1		25.9 µM (active)
Cc1ccccc1CNC(=O)CCC(=O)N1Cc2ccccc2Oc2ncccc21	-15.2% (inactive)	
CCc1ccc(NC(=O)CC2C(=O)NCCN2C(=S)Nc2ccccc2)cc1 (centres undefined)	-7.73% (inactive)	
O=C(Nc1nnc(-c2ccc(F)cc2)s1)c1c(F)cccc1Cl	-17.1% (inactive)	
COc1cc(C2C3C(=O)N(c4ccccc4)C(=O)C3ON2c2ccccc2)ccc1O (centres undefined)	-15.5% (inactive)	
Cc1ccc(NC(=O)NC(=O)N(C2CCCCC2)S(=O)(=O)c2ccccc2)cc1	-10.3% (inactive)	
CCCc1nn(C)c2c(=O)[nH]c(-c3cc(S(N)(=O)=O)ccc3OCC)nc12	0.591% (inactive)	
Nc1nc(SC23CC4CC(CC(C4)C2)C3)ns1	-3.87% (inactive)	
Cc1cc(O)ccc1-c1cnc2ccccc2n1	-26.9% (inactive)	
O=C(/C=C/c1ccc(Cl)cc1)Nc1ccc(S(=O)(=O)Nc2ncccn2)cc1	-4.33% (inactive)	
COc1ccc(-n2nnnc2-c2nc3ccccc3s2)cc1	13.4% (inactive)	
CCN(CC)CCN(C(=O)c1cc(Cl)sc1Cl)c1nc2cc3c(cc2s1)OCO3	-22.6% (inactive)	
Cn1nc(C(F)(F)F)c2cc(C(=O)N3CCOCC3)sc21	6.01% (inactive)	
O=C(Nc1nc(-c2cccnc2)cs1)c1ccccc1F	16.5% (inactive)	
COc1ccc(-n2cc(CNC3CCOCC3)c(-c3cccc(F)c3)n2)cc1		20.6 µM (active)
O=C(c1ccncc1)N1CCN(S(=O)(=O)c2cccc([N+](=O)[O-])c2)CC1	-1.19% (inactive)	
CN(C(=O)CN1C(=O)NC(C)(CCc2ccccc2)C1=O)c1ccccc1 (centres undefined)	5.1% (inactive)	
C=C(C)CNC(=S)/N=c1\scc(C)n1CC		18.4 µM (active)

Compound	activity change, negative = growth inhibition	Potency
COC(=O)c1sccc1NC(=O)CCC1CCCC1	-28% (inactive)	
Cc1cccc(N2CC(C(=O)Nc3ccccc3N3CCCC3)CC2=O)c1C (centres undefined)	9.32% (inactive)	
O=C(Nc1ccn(Cc2ccccc2)n1)c1n[nH]c([N+](=O)[O-])c1Cl	1.99% (inactive)	
O=C(Nc1ccc(C2CC2(Cl)Cl)cc1)c1cccc([N+](=O)[O-])c1 (centres undefined)		23.1 µM (active)
COc1ccc(Cl)cc1CSc1ncn[nH]1	0.877% (inactive)	
CN(C)/C=C/C(=O)c1ccccc1F	-1.6% (inactive)	
CCOc1ccc(C(=O)CCN2CCOCC2)cc1		3.26 µM (active)
Cc1cccc2cc(CN(C(=O)c3cccs3)c3ccccc3)c(=O)[nH]c12	-19.4% (inactive)	
COc1ccc(N2C(=O)CC(SC(C)C)C2=O)cc1 (centres undefined)	-5.56% (inactive)	
COc1cc(OC)cc(-c2c(C#Cc3ccsc3)c3cc(-c4ccc(SC)cc4)ccc3n2C)c1	-8.14% (inactive)	
COc1ccc(Nc2nc(N)nc(CSC(=S)N3CCC(C)CC3)n2)cc1	-19.7% (inactive)	
Nc1cc(C(=O)N2CCN(c3ccccc3Cl)CC2)ccc1N1CC2CC(C1)c1cccc(=O)n1C2 (centres undefined)	-25.3% (inactive)	
O=C(CSc1ccc(-c2ccccc2)nn1)NCC1CCCO1 (centres undefined)	-6.35% (inactive)	
Cc1cccc2sc(N(CCCN(C)C)C(=O)CCS(=O)(=O)c3ccccc3)nc12		1.84 µM (active)
N#CCCC(C#N)(c1cccnc1)N1CCOCC1 (centres undefined)	2.23% (inactive)	
Cc1ccc(-c2csc(NC(=O)c3cnccn3)n2)cc1C	-0.532% (inactive)	
COC(=O)c1ccccc1NC(=O)C1CCN(S(=O)(=O)c2cc(OC)ccc2OC)CC1		23.1 µM (active)
COC(=O)c1sc(C(F)(F)F)c(-c2ccccc2)c1S(=O)(=O)N(C)C	3.15% (inactive)	
CC(=O)c1cnc(SCC(=O)O)nc1C	5.08% (inactive)	
COc1ccc(-c2cc(C(=O)N(C)CC(=O)Nc3ccccc3Cl)c3ccccc3n2)cc1OC		20.6 µM (active)
CCCCn1c(N)c(N(CCOC)C(=O)c2cccc(S(=O)(=O)N(C)c3ccccc3)c2)c(=O)[nH]c1=O	0.657% (inactive)	
COc1ccc(Nc2nc(NCc3ccco3)nc(N/N=C/c3ccccc3Cl)n2)cc1		20.6 µM (active)
C=C(C)COc1ccc(-c2ncncc2-c2ccc(OC)cc2)c(O)c1	-22.2% (inactive)	
O=C(Nc1ccc(OCC(=O)N2CCOCC2)cc1)c1cc(F)c(F)cc1Cl	-7.2% (inactive)	
